# Assay outcomes from PubChem BioAssay.
# Pf growth 48h = inhibits P. falciparum growth in the first generation, 48 h; P. falciparum luciferase growth in erythrocytes, 48 h; Potency, µM (highest dose often 28.7 µM), inactives show at the highest dose activity change, negative = inhibition, actives largely listed as inhibitors; 5.9% of 310,000 active; AID 504832; active means well fitted inhibition curve with a large enough effect; inconclusive means small, poorly fitted or top-dose-only effect, or another doubt; inactive means no such curve, though single readings can be large or run the other way; further: on the % scale 0 is the no-effect control and ±100 the full control effect
#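 Luciferase-expressing parasites in RBCs, 2% Hct / 0.1% parasitemia final; RPMI 1640 + 0.5% Albumax; 37 C, 5% CO2, one generation; luminescence read-out, lower signal = inhibition.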
# Pf growth 96h = inhibits malaria parasite growth, 96 h; P. falciparum luciferase reporter growth, 96 h; Potency, µM (doses to about 28.7 µM), inactives show top-dose activity change, negative = inhibition, actives largely listed as inhibitors; 6.9% of 320,000 active; active means well fitted inhibition curve with a large enough effect; inconclusive means small, poorly fitted or top-dose-only effect, or another doubt; inactive means no such curve, though single readings can be large or run the other way; further: on the % scale 0 is the no-effect control and ±100 the full control effect
#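 Plates of compound plus infected erythrocytes (2% hematocrit, 0.05% parasitemia final) incubate 96 hours, 37 C, 5% CO2. Detection reagent added; reduced luminescence from the parasites' luciferase reporter flags inhibition.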
# NS1 inh = inhibitors of influenza NS1 protein function. AID 2326. 0.4% of 270,000 active. Potency, µM (top dose mostly 46.1 µM), inactives show top-dose activity, positive = more growth; further: actives are rising curves; nearly all actives have a fitted effect of over 50% in size
#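 Recovery from NS1-induced slow growth read by OD600 in budding yeast switched to galactose assay medium (pH 6.0, -URA) at 1:100 dilution. Compound 23 nl per well; the matching strain lacking NS1 serves as control.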
# SARS PLpro yeast = SARS-CoV PLP inhibition in yeast. Potency, µM (highest dose often 32.9 µM), without a hit: at the highest dose activity, positive = growth rescue, hits mostly activators. 0.19% of 330,000 active. S. cerevisiae expressing SARS-CoV PLpro, growth rescue; further: 0% is about no effect; nearly all actives have a fitted effect of over 55% in size
# * hit, by the source's call; ? = inconclusive; / = no result shown; [ ] = dose if it differs, or a comment. An excerpt weighted towards active compounds, which were near 10% of everything screened. Unless noted, the call rests on the fitted dose curve. Potency means the concentration at half of the fitted maximal effect.
SMILES,Pf growth 48h,Pf growth 96h,NS1 inh,SARS PLpro yeast
O=C(CS(=O)(=O)Cc1ccccc1)NCCc1ccc(F)cc1,8.4%,-19.8%,-1.1%,3.9%
C/C(=C\c1ccccc1)C(=O)NCCCn1ccnc1,11.5%,417.7%,/,-0.4%
Cc1cccc(/C=C2/SC(=O)N(Cc3ccccc3)C2=O)n1,/,2.62µM*,0.7%,-3.2%
COc1ccc(CCNC(=O)CSc2nc(=O)[nH]c3c2CCC3)cc1OC,?,0.9%,/,-3.6%
O=C1CN(C(=O)COC(=O)CCS(=O)(=O)c2ccccc2Cl)c2ccccc2N1,/,/,/,1.4%
C=CCn1c(C)cc(C(=O)CSc2nc3ccccc3c(=O)[nH]2)c1C,-40.2%,?,-11.8%,-9.0%
CCC(C)(C)n1nnnc1C(c1ccc(C)cc1)N1CCN(Cc2cccnc2)CC1 (stereo not drawn),13.1µM*,-3.9%[5.75 µM],0.8%,6.1%
CN(C)CCP(=O)(c1ccccc1)c1ccccc1,0.6%,25.8%,0.4%,0.5%
CSCCC(NC(=O)c1cc([N+](=O)[O-])ccc1Cl)C(=O)O (stereo not drawn),-2.4%,19.0%,1.0%,10.0%
CC1CCCC(NC(=O)c2ccc3c(c2)N(Cc2ccccc2)C(=O)CS3=O)C1C (stereo not drawn),16.5µM*,10.4µM*,24.3%,-9.3%
CCOC(=O)C[n+]1c(C)ccc2c1CCC2,-6.4%,8.28µM*,7.5%,0.4%
CC(=O)[C@@H]1[C@@H](C(=O)c2ccccc2)[C@]2(C(=O)Nc3ccccc32)[C@H]2C=Cc3cc(F)ccc3N12,-13.9%,?,11.0%,-11.6%
COc1cccc(NC(=O)COC(=O)CC(NC(N)=O)c2ccc(Cl)cc2)c1 (stereo not drawn),5.2%,22.4%,-8.1%,-0.5%
Cc1cc(NC(=O)/C=C/c2ccc(F)cc2)n(-c2nc3ccccc3[nH]2)n1,?,-49.8%,1.0%,-16.7%
O=C(CSc1nc2cccnc2n1Cc1ccccc1)NC1CCCCC1,10.4µM*,?,-3.2%,-15.2%
O=C(COc1ccccc1)Nc1ccc(Cl)cn1,?,32.0%,1.9%,0.9%
COc1ccccc1N1CCN(C2CCN(S(=O)(=O)c3ccc(C)cc3)CC2)CC1,?,4.15µM*,-3.4%,-0.4%
O=C(CSc1n[nH]c(=O)n1Cc1ccco1)Nc1ccccc1,0.0%,15.5%,-2.0%,0.3%
CCCOc1ccc(CSCCNC(=S)Nc2ccccc2)cc1,13.1µM*,?,-11.0%,?
Cc1ccc2c(c1C)OC(=O)CC2c1ccccc1 (stereo not drawn),3.0%,?,-14.9%,-1.2%
CC(=O)Nc1sc(C)c(C)c1CN1CCN(Cc2ccccc2)CC1,?,4.15µM*,1.3%,-1.2%
O=C(Nc1ccc(N2CCCC2)c(S(=O)(=O)Nc2cccc(C(F)(F)F)c2)c1)c1cccs1,?,14.7µM*,15.7%,1.5%
CCOC(=O)c1cnc2ccc(OCC)cc2c1N1CCN(C)CC1,8.28µM*,0.0%,-6.3%,6.1%
COc1cc(C(=O)Nc2nc3ccc(S(C)(=O)=O)cc3s2)cc(OC)c1C,?,7.38µM*,2.1%,-1.0%
O=C(COC(=O)C12CC3CC(CC(Br)(C3)C1)C2)Nc1cccc(S(=O)(=O)N2CCOCC2)c1,/,/,/,-21.5%
SMILES,Pf growth 48h,Pf growth 96h,NS1 inh,SARS PLpro yeast
C[C@@]1(CO)[C@H](O)CC[C@@]2(C)[C@H]1CC[C@H]1C[C@@H]3C[C@@]12CC[C@]3(O)CO,0.522µM*,0.586µM*,-2.5%,-1.4%
CCOC(=O)N1CCN(CCc2ccccc2)CC1,25.5%,10.4µM*,16.8%,1.1%
COc1cccc(C(=O)NCc2ccc3[nH]c(C)cc3c2)c1,?,0.3%,/,-0.4%
Cc1cc2[nH]c(=O)c(=O)[nH]c2cc1S(=O)(=O)Nc1cccc(Cl)c1C,0.7%,-2.2%,-1.4%,-3.8%
CC(C)CC(=O)Nc1nc(-c2ccc(S(=O)(=O)N3CCOCC3)cc2)cs1,?,?,10.8%,-1.9%
Cc1ccc(-c2nc(NC(=O)CSc3nnc(C)s3)ns2)cc1,/,-32.0%,-3.6%,15.8%
Cc1cc(/C=C(/C#N)c2nc3ccccc3[nH]2)c(C)n1-c1ccccc1C(=O)O,8.28µM*,18.8%,/,7.5%
COc1ccc([N+](=O)[O-])cc1NC1CCN(C(=O)c2cccs2)CC1,?,?,5.0%,0.4%
COc1ccc2[nH]cc(CCN=C3SCC(=O)N3C)c2c1,/,11.7µM*,5.3%,5.6%
O=C(Cc1ccc(Cl)cc1)Nc1ccc(SC(F)F)cc1,-63.3%,-95.2%,-0.9%,-24.7%
C=CCn1c(=NC(=O)c2ccco2)sc2cc(C(=O)OC)ccc21,2.3%,6.0%,11.1%,-1.9%
